This passage reports outcome and AC50 results from PubChem BioAssay (EPA / NIEHS).

Assay [1] addresses CCAAT/enhancer-binding protein beta (Homo sapiens) (UniProt P17676). Kind of assay: ATG_C_EBP_CIS: Attagene CIS-FACTORIAL HepG2 Assay for human CCAAT/Enhancer Binding Protein (C/EBP) beta (AID 2282927). The conditions noted are these: HepG2 Attagene cis-factorial transcription factor reporter; actives raise or lower the signal. Put shortly: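 Transiently transfected HepG2 (MRTU library, endogenous TF-driven promoters); 24 h dosing; total RNA → oligo(dT) RT → PCR → 6-FAM primer extension → HpaI digest → CE; fit bidirectionally vs DMSO.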

The nature of assay [2]: ATG_CMV_CIS: Attagene CIS-FACTORIAL HepG2 Assay for human CMV (Internal Marker) (AID 2282928).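 Note: endpoint acts as a background internal control marker rather than a target.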 The conditions noted are these: HepG2 CMV promoter reporter, transcription factor profiling; actives raise or lower the signal. Put shortly: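 After transient transfection of HepG2 with reporter transcription units driven by cis-regulatory promoters, cells receive test chemical for 24 h. Labeled reporter amplicons, digested with HpaI, are sized and quantified by capillary electrophoresis against DMSO.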

Assay [3] is described as follows: ATG_DR4_LXR_CIS: Attagene CIS-FACTORIAL HepG2 Assay for human Liver X Receptor (LXR), DR4 submotif (AID 2282929). The note with it: HepG2 Attagene DR4 cis-reporter, mRNA transcription; actives raise or lower the signal. In a few lines: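 Cells were transfected with multiple reporter transcription units, exposed to chemicals for 24 hours, then lysed for RNA. Reporter mRNA induction was measured by RT-PCR with capillary electrophoresis detection and fitted in both directions relative to DMSO.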

For assay [4], the target named is Aryl hydrocarbon receptor (Homo sapiens) (UniProt P35869). Kind of assay: ATG_Ahr_CIS: Attagene CIS-FACTORIAL HepG2 Assay for human Aryl Hydrocarbon Receptor (Ahr) (AID 2282930). The note with it: HepG2 AhR cis-factorial reporter transcription; actives raise or lower the signal. In a few lines: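 Read-out: reporter mRNA quantified by RT-PCR with fluorescent primer extension and capillary electrophoresis. Human HepG2 liver cells carried transfected cis-promoter reporter units and were exposed to chemical for 24 h; gain or loss fitted relative to DMSO.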

Assay [5] in a line: ATG_AP_1_CIS: Attagene CIS-FACTORIAL HepG2 Assay for human Activator Protein 1 (AP-1) (AID 2282931). The note with it: HepG2 Attagene cis-factorial AP-1 reporter mRNA; actives raise or lower the signal. Put shortly:
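Endogenous transcription-factor activity in human HepG2 liver cells is read through a cis-promoter reporter transcript, sampled 24 h after dosing. Detection uses RT-PCR with capillary electrophoresis; values come from bidirectional fitting relative to DMSO.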

Assay [6] is described as follows: ATG_AP_2_CIS: Attagene CIS-FACTORIAL HepG2 Assay for human Activator Protein 2 (AP-2) (AID 2282932). The conditions noted are these: HepG2 AP-2 cis-reporter, Attagene transcription factor profiling; actives raise or lower the signal. Put shortly:
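HepG2 cells transiently transfected with cis-element reporter units and exposed for 24 h. Reporter mRNA measured by RT-PCR, FAM labelling, HpaI digestion and capillary electrophoresis. Changes in either direction fitted relative to DMSO.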

A short description of assay [7]: ATG_BRE_CIS: Attagene CIS-FACTORIAL HepG2 Assay for human Bone Morphogenetic Protein (BMP) Response Element (BRE) (AID 2282933). The conditions noted are these: HepG2 BMP response element reporter, Attagene transcription factor profiling; actives raise or lower the signal. Put shortly: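 HepG2 cells transiently transfected with CIS reporter units (endogenous TF activity, BMP response element), dosed 24 h. Reporter mRNA quantified by RT-PCR, fluorescent labelling and capillary electrophoresis; bidirectional fit vs DMSO baseline.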

The target of assay [8] is Retinoic acid receptor alpha (Homo sapiens) (UniProt P10276). Nature of the assay: ATG_DR5_RAR_CIS: Attagene CIS-FACTORIAL HepG2 Assay for human Retinoic Acid Receptor Alpha (RARE), DR5 submotif (AID 2282934). The note with it: HepG2 Attagene cis-factorial RARE DR5 reporter, mRNA; actives raise or lower the signal. Put shortly:
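Read-out: DR5-driven reporter transcript measured by RT-PCR, 6-FAM primer extension, HpaI digest and capillary electrophoresis. Human HepG2 liver cells carry transiently transfected cis-element reporter constructs; dosing lasts 24 h. Gain or loss of signal fitted against DMSO baseline.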

Assay [9] has as its target Transcription factor E2F1 (Homo sapiens) (UniProt Q01094). Nature of the assay: ATG_E2F_CIS: Attagene CIS-FACTORIAL HepG2 Assay for human E2F Transcription Factor 1 (AID 2282935). The note with it: HepG2 Attagene cis-reporter, E2F reporter RNA transcripts; actives raise or lower the signal. Put shortly: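 Endogenous E2F1 activity read through cis-promoter reporter units transfected into HepG2. After 24 h compound treatment, reporter mRNA measured by RT-PCR, HpaI digestion and capillary electrophoresis. Bidirectional fit versus DMSO.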

A short description of assay [10]: ATG_E_Box_CIS: Attagene CIS-FACTORIAL HepG2 Assay for human Enhancer Box (E-box) (AID 2282936). The note with it: HepG2 E-box cis-reporter transcription, actives raise or lower the signal. In a few lines: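 HepG2 cells transiently transfected with multiplexed cis-element reporter units, dosed 24 h; reporter mRNA quantified by RT-PCR, 6-FAM labelling, HpaI digestion and capillary electrophoresis. E-box (USF1) signal fitted bidirectionally vs DMSO.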

The nature of assay [11]: ATG_M_61_CIS: Attagene CIS-FACTORIAL HepG2 Assay for M61 Transcription Factor (Internal Marker) (AID 2282937). The note with it: HepG2 Attagene CIS-FACTORIAL M61 internal marker reporter; actives raise or lower the signal. In a few lines:
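Cells were transfected with reporter units under cis-regulatory promoters, treated with chemicals for 24 h, then lysed for RNA. Reporter transcripts were quantified by RT-PCR and capillary electrophoresis, and activity was fitted bidirectionally against DMSO.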

Assay [12] can be described thus: ATG_EGR_CIS: Attagene CIS-FACTORIAL HepG2 Assay for human Early Growth Response 1 (EGR1) (AID 2282938). The note with it: HepG2 Attagene CIS-FACTORIAL EGR reporter mRNA; actives raise or lower the signal. In a few lines:
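Endogenous TF activity in HepG2 liver cells was gauged through cis-promoter reporter constructs transiently transfected. After 24 h dosing, reporter mRNA was quantified by RT-PCR and capillary electrophoresis, and curves fitted in both directions versus DMSO.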

Assay [13] can be described thus: ATG_M_19_CIS: Attagene CIS-FACTORIAL HepG2 Assay for M19 Transcription Factor (Internal Marker) (AID 2282939). The note with it: HepG2 Attagene CIS-FACTORIAL M19 internal marker reporter; actives raise or lower the signal. Put shortly:
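HepG2 cells transiently transfected with cis-regulated multiplexed reporter units, dosed 24 h. Reporter mRNA quantified by RT-PCR and capillary electrophoresis; internal background marker fitted bidirectionally versus DMSO.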

Assay [14] can be described thus: ATG_Ets_CIS: Attagene CIS-FACTORIAL HepG2 Assay for human Erythroblast Transformation Specific (ETS) (AID 2282941). The note with it: HepG2 ETS cis-reporter transcription, actives raise or lower the signal. Put shortly: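 Human HepG2 hepatoma cells were transiently transfected with promoter-driven reporter constructs and treated for 24 hours. Reporter transcripts were quantified by RT-PCR with fluorescent primer extension; bidirectional curve fitting used DMSO as reference.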

Assay [15] addresses Hepatocyte nuclear factor 3-beta (Homo sapiens) (UniProt Q9Y261). Nature of the assay: ATG_FoxA2_CIS: Attagene CIS-FACTORIAL HepG2 Assay for human Forkhead box A2 (FOXA2) (AID 2282942). The conditions noted are these: HepG2 cis-reporter transcription factor activity, 24 h; actives raise or lower the signal. Put shortly:
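Endogenous transcription factor activity was read in HepG2 cells carrying transiently transfected cis-promoter reporter units. After 24 h dosing, reporter mRNA was quantified by RT-PCR and capillary electrophoresis, and values fitted bidirectionally versus DMSO.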

Assay [16] is described as follows: ATG_FoxO_CIS: Attagene CIS-FACTORIAL HepG2 Assay for human Forkhead box O (FoxO) (AID 2282943). The note with it: HepG2 Attagene cis-reporter, FoxO element, mRNA; actives raise or lower the signal. Put shortly:
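Read-out: fluorescence of 6-FAM-labelled reporter cDNA fragments resolved by capillary electrophoresis. Transiently transfected HepG2 cells were dosed for 24 h; activity fitted in both directions relative to DMSO controls.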

Assay [17] in a line: ATG_GATA_CIS: Attagene CIS-FACTORIAL HepG2 Assay for human GATA Binding Protein (AID 2282944). The conditions noted are these: HepG2 GATA cis-element reporter, Attagene multiplex mRNA; actives raise or lower the signal. Put shortly: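 HepG2 cells transiently transfected with multiplexed cis-element reporter units measure endogenous GATA activity; after 24 h compound exposure, reporter mRNA quantified by RT-PCR and capillary electrophoresis. Changes fitted in both directions vs DMSO.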

Assay [18] addresses Bile acid receptor (Homo sapiens) (UniProt Q96RI1). Kind of assay: ATG_IR1_CIS: Attagene CIS-FACTORIAL HepG2 Assay for human Nuclear Receptor Subfamily 1 Group H Member 4 (NR1H4), IR1 submotif (AID 2282946). The note with it: IR1 reporter transcription, actives raise or lower the signal. In a few lines:
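HepG2 cells transiently transfected with multiple cis-promoter-driven reporter units to measure endogenous transcription factor activity; 24 h exposure. Reporter mRNA read by RT-PCR, FAM labelling, HpaI digestion and capillary electrophoresis. Bidirectional fit versus DMSO.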

Assay [19] in a line: ATG_GLI_CIS: Attagene CIS-FACTORIAL HepG2 Assay for human Zinc Finger Protein GLI1 (AID 2282945). The note with it: HepG2, Attagene cis-factorial reporter mRNA, GLI element; actives raise or lower the signal. Put shortly:
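Transiently transfected HepG2 cells report endogenous transcription factor activity via cis-element-driven reporter units. After 24 h compound exposure, reporter mRNA was measured by RT-PCR with capillary electrophoresis; bidirectional fitting against DMSO baseline.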

Calls of active or inactive are those of the source. Rule for the calls: active = hit-call score of the fitted dose curve at least 0.9, where 1 is the maximum; inactive = score below 0.9.

Bile acid receptor (Homo sapiens), sequence (Q96RI1 whole entry, looked up): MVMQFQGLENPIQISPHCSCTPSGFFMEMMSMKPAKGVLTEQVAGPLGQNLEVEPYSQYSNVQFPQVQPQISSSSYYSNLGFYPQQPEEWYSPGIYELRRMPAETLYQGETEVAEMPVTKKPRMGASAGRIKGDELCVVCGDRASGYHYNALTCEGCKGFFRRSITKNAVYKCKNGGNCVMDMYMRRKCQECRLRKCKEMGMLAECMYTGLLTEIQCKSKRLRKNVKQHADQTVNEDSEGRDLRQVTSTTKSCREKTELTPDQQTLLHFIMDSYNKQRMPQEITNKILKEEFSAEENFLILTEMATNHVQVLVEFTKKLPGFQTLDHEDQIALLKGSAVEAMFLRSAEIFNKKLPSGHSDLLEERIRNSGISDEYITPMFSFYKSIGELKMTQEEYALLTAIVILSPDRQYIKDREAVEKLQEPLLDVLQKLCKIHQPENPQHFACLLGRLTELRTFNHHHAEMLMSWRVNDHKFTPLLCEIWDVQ
CCAAT/enhancer-binding protein beta (Homo sapiens), sequence (P17676 whole entry, looked up): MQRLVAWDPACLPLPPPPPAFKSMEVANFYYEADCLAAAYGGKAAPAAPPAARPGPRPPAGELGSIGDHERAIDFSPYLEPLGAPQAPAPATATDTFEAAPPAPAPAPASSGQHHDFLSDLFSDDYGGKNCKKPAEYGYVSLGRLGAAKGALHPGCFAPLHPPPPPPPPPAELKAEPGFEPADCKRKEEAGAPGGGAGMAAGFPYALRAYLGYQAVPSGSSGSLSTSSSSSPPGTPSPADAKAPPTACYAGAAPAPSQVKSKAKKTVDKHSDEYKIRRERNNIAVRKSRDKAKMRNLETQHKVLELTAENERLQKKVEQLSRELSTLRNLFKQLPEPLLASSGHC
Transcription factor E2F1 (Homo sapiens), sequence (Q01094 whole entry, looked up): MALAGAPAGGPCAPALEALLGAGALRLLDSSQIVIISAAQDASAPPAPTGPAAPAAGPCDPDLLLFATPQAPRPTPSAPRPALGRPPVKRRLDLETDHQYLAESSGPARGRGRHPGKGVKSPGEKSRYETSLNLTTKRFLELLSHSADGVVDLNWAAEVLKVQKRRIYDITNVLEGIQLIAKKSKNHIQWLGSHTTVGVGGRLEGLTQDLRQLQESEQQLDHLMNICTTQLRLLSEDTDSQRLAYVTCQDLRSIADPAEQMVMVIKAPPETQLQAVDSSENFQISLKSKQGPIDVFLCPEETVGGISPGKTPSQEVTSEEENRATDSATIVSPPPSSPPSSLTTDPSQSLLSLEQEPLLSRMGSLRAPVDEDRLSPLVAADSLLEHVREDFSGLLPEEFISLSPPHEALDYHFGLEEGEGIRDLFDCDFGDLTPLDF
Hepatocyte nuclear factor 3-beta (Homo sapiens), sequence (Q9Y261 whole entry, looked up): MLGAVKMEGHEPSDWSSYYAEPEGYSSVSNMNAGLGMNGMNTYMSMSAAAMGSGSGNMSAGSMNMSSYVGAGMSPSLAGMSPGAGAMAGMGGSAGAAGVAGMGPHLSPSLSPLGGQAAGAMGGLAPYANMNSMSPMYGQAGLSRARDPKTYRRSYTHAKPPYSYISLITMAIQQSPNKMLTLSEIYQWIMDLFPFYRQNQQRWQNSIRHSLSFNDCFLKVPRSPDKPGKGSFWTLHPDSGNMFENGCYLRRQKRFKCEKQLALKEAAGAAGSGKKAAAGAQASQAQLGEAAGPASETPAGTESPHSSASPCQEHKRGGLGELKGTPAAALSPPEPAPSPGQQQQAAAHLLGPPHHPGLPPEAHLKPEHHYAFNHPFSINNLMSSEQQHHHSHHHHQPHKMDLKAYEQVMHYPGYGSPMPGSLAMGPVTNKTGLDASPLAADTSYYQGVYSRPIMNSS
Retinoic acid receptor alpha (Homo sapiens), sequence (P10276 whole entry, looked up): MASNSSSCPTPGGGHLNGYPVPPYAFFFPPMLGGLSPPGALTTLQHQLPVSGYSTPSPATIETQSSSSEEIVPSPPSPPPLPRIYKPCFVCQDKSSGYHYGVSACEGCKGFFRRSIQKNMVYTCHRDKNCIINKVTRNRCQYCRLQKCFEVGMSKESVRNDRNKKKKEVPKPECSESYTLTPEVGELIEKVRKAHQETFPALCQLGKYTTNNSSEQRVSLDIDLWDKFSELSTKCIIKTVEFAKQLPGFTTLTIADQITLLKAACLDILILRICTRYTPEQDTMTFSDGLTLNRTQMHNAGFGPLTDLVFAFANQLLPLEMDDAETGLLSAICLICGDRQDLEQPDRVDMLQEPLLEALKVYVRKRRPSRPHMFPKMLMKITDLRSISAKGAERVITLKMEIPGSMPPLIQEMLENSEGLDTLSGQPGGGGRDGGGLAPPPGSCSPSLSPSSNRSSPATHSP
Aryl hydrocarbon receptor (Homo sapiens), sequence (P35869 whole entry, looked up): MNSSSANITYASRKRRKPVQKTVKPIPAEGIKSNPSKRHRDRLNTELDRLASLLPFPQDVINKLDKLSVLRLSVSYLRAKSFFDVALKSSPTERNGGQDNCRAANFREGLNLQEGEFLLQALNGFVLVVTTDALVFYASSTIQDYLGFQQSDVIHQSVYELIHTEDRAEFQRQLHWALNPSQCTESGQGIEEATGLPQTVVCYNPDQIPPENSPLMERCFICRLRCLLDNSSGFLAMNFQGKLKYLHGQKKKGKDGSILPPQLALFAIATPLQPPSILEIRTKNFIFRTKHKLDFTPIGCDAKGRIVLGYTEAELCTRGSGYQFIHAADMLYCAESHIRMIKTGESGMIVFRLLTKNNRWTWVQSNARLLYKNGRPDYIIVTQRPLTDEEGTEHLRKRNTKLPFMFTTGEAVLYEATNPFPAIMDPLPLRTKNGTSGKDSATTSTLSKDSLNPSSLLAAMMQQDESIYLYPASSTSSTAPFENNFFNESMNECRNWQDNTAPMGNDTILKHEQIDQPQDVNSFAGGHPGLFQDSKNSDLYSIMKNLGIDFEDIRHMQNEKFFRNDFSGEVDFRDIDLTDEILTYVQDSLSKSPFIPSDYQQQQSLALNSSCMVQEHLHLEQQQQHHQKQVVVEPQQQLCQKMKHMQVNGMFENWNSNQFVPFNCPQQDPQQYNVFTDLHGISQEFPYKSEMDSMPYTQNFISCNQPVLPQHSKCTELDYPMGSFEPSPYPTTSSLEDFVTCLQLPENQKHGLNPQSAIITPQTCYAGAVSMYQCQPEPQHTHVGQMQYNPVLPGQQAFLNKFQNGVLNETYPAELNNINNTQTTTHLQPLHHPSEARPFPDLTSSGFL

Consider `O=P(O)(O)O`, for which the result in [1], in assay [2], in assay [3], in assay [4], in assay [5] and in [6] was inactive. For the same compound, the compound was called inactive in assay [7], in assay [8], in assay [9], in assay [10], in assay [11] and in assay [12]. The outcome in assay [13], in assay [14], in [15], in assay [16], in [17] and in assay [18] was inactive.
Take `Cc1ncc([N+](=O)[O-])n1CCO`: the outcome in assay [1], in [2], in assay [3], in assay [4], in [5] and in assay [7] was inactive. Moreover, the compound was classed as inactive in assay [8], in assay [9], in [10], in [11], in [12] and in assay [14]. The compound was classed as inactive in [15], in [16] and in assay [19].
For the compound `CC(=O)CC(=O)Nc1ccccc1`, the result in assay [1], in assay [2], in assay [3], in assay [5], in assay [6] and in assay [7] was inactive. The result in assay [8], in assay [10], in assay [11], in assay [12], in assay [13] and in assay [14] was inactive. Also, the compound was classed as inactive in assay [15], in assay [16], in assay [17], in assay [19] and in assay [18].
What is called AC50 is the concentration giving half of the maximal activity seen. For `CCCC1O[C@@H]2C[C@H]3[C@@H]4CCC5=CC(=O)C=C[C@]5(C)[C@H]4[C@@H](O)C[C@]3(C)[C@]2(C(=O)CO)O1` (stereo partly specified), the half-maximal activity concentration (AC50) was 56.5 µM (active) in assay [1], 100 µM (active) in assay [3], 165 µM (active) in assay [5] and 100 µM (active) in [18]. Also, the outcome in assay [2], in [6], in assay [7], in assay [8], in [9] and in assay [11] was inactive. Moreover, the compound was called inactive in [12], in [13], in [15], in [16], in assay [17] and in [19].
